Screens (PubChem)
FLuc counter: counter-screen for miR-21 project: firefly luciferase inhibitors or activators; P08659; purified FLuc, Km substrates, luminescence inhibition; Potency, µM (titrated, usually from 57.5 µM), inactives show at the top dose activity change, negative = inhibition, usual class: inhibitors; hit rate 6.9% among 360,000;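 further: plate controls were vehicle for no effect and reference inhibitor for full effect; nearly all actives have a fitted effect of over 55% in size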
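Purified P. pyralis luciferase, 10 nM final, with Km-level 10 uM D-luciferin and 10 uM ATP in 50 mM Tris acetate pH 7.5, 10 mM Mg acetate, 0.01% Tween-20, 0.05% BSA; 6-point qHTS titration about 60 µM downward; luminescence read.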
ELG1 repair inh: inhibitors of ELG1-dependent DNA repair in HEK293T cells | HEK293T ELG1-luciferase reporter, luminescence, 16 h; DNA damage induced by 5-fluorouridine | Potency, µM (top dose mostly 46.1 µM), inactives show at the highest dose activity change, negative = inhibition, most hits filed as inhibitors | hit rate 2.3% among 330,000 | AID 504467; further: on the % scale 0 is the no-effect control and ±100 the full control effect; nearly all actives have a fitted effect of over 55% in size
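Quantitative HTS, concentration-response format. 2,000 cells/well co-treated with 5-fluorouridine and compound, 16 hr in 5% CO2 at 37 °C; ONE-Glo luminescence read after 30 min.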
ELG1 genotoxic: induces genotoxicity in HEK293T cells with luciferase-tagged ELG1 | HEK293T ELG1-luciferase reporter, luminescence, 16 h | hit rate 1.3% among 330,000 | Potency, µM (highest dose often 46 µM), without a hit: at the highest dose activity change, positive = activation, actives largely listed as activators; further: % of control where 0% means no effect; nearly all actives have a fitted effect of over 60% in size
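Step 1: seed 2,000 HEK293T ELG1-luciferase cells per well. Step 2: add compound or DMSO, incubate 16 hr at 37 °C. Step 3: ONE-Glo, 30 min at room temperature, read luminescence.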
NPC1 promoter act: activators of NPC1 promoter; Huh7 NPC1 promoter luciferase reporter, 24 h; Potency, µM (series often up to 9.22 µM), inactives show at the top dose activation, hits mostly activators; hit rate 2.4% among 320,000; further: % of control where 0% means no effect; nearly all actives have a fitted effect of over 60% in size
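Stable NPC1-promoter luciferase Huh7 line; cpd (DMSO) 24 h, 37 °C, 5% CO2; Amplite luciferase reagent 10 min RT; luminescence readout. qHTS format.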
Rab9 prom act: Rab9 promoter activation. Huh7 Rab9 promoter-luciferase reporter, luminescence, 24 h. Potency, µM (series often up to 9.22 µM), for the others: top-dose activation, negative = inhibition, most hits filed as activators. hit rate 2.8% among 320,000. AID 485297; further: % of control where 0% means no effect; nearly all actives have a fitted effect of over 60% in size
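Huh7 cells stably carrying Rab9 promoter–luciferase reporter, plated 1500 cells/well, compound added after 2 h and incubated 24 h at 37 °C; luciferase luminescence then read after 10 min with detection reagent.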
SMN2 splice up: increases expression of the SMN2 splice variant; Potency, µM (highest dose often 46.1 µM), without a hit: at the top dose activity change, positive = activation, most hits filed as activators; HEK293 SMN2-luciferase splicing reporter, luminescence, 30-36 h; AID 1458; hit rate 2.8% among 210,000; further: % of control where 0% means no effect; nearly all actives have a fitted effect of over 55% in size
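HEK293 cells carry an SMN2 […]–luciferase reporter in which exon 7 inclusion puts luciferase in frame. Cells were plated 10-12 h before compound addition, then incubated 30-36 h at 37C. ONE-Glo luminescence was read; sodium butyrate at 4.5 mM final served as control.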
ELG1 FLuc counter: luciferase inhibition in cell-free luciferin readout for ELG1 hits | shares compounds with ELG1 repair inh | AID 624247 | cell-free firefly luciferase luminescence counter-screen, ViewLux | Potency, µM (top dose mostly 46.1 µM), for inactives: at the top dose activity change, negative = inhibition, usual class: inhibitors | hit rate 3% among 350; further: on the % scale 0 is the no-effect control and ±100 the full control effect
ELG1-Luc inh: human ELG1 repair inhibition, luciferase-tagged ELG1 confirmation; shares compounds with ELG1 repair inh; HEK293T ELG1-luciferase levels, luminescence; cells co-treated with 5-fluorouridine; Potency, µM (top dose mostly 46.1 µM), without a hit: top-dose activity change, negative = inhibition, usual class: inhibitors; hit rate 68% among 670; AID 624248; further: on the % scale 0 is the no-effect control and ±100 the full control effect; nearly all actives have a fitted effect of over 55% in size
Target sequence (Q96QE3 whole entry, looked up): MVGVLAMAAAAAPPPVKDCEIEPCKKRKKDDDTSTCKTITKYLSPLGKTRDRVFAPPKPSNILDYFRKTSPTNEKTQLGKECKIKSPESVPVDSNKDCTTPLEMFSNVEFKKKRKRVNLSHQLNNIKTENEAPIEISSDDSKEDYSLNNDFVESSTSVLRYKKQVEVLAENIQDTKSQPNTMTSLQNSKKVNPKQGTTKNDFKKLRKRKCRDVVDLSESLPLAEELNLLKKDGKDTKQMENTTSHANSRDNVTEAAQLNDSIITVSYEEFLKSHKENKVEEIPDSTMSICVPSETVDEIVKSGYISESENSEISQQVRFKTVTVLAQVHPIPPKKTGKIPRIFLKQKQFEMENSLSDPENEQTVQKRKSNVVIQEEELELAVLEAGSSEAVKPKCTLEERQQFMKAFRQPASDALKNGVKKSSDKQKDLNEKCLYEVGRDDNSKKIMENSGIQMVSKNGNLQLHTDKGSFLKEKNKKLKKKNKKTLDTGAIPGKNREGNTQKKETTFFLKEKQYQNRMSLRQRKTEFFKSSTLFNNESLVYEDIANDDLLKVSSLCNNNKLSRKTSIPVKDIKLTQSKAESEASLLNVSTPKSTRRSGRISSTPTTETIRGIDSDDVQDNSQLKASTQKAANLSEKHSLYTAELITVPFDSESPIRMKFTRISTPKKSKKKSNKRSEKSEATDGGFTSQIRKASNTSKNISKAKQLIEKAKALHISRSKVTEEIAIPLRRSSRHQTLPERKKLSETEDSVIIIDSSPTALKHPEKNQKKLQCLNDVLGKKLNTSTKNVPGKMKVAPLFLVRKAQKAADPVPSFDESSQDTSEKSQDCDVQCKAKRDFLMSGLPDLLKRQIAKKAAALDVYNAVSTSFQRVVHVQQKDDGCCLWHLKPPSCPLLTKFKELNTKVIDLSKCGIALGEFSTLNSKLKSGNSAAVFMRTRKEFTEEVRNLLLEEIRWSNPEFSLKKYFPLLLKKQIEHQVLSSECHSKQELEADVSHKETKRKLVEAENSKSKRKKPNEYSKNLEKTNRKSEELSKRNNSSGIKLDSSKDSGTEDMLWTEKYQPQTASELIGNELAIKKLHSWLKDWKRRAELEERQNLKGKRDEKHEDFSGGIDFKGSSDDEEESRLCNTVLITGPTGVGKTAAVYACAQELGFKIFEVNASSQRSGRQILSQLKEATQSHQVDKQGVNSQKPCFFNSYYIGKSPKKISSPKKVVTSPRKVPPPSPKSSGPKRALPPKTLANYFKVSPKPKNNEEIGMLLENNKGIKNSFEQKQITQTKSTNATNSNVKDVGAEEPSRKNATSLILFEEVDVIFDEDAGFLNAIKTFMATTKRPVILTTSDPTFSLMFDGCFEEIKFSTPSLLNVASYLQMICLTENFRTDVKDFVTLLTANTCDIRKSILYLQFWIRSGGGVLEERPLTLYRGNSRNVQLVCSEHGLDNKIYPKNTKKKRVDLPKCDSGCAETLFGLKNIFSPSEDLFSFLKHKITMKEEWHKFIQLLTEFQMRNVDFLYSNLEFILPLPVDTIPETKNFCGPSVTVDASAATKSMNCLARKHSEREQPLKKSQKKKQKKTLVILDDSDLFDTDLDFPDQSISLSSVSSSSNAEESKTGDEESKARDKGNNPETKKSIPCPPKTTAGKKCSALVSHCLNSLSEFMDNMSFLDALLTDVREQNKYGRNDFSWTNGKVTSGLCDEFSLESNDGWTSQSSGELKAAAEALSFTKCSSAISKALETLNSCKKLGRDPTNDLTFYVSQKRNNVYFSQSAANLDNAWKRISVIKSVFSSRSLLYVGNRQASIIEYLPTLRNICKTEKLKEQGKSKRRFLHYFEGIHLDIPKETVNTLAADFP
ELG1-Luc MMS: MMS-stimulated human ELG1 repair inhibition, confirmed. shares compounds with ELG1 repair inh. HEK293T luciferase-tagged ELG1 level, MMS stimulated. Potency, µM (highest dose often 46.1 µM), for inactives: at the highest dose activity change, negative = inhibition, hits mostly inhibitors. hit rate 53% among 670; further: on the % scale 0 is the no-effect control and ±100 the full control effect; nearly all actives have a fitted effect of over 60% in size
ELG1 5FU viab: confirmation of ELG1 repair inhibitors: viability with 5FU; Potency, µM (series often up to 46.1 µM), without a hit: at the top dose activity change, negative = viability loss, usual class: cytotoxic; shares compounds with ELG1 repair inh; cell viability with 5-FU, ELG1-dependent repair; 670 tested, under 10 active;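 further: ELG1-luc HEK293T cells cotreated with 5-fluorouridine at 10 µM final; viability measured 16 h after compound addition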
ELG1 MMS cell: confirmation of ELG1 repair inhibitors: viability with MMS. shares compounds with ELG1 repair inh. Cell viability with MMS, ELG1-dependent DNA repair. Potency, µM (highest dose often 46.1 µM), for inactives: top-dose activity change, negative = viability loss, usual class: cytotoxic. hit rate 33% among 670;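 further: ELG1-luc HEK293T cells co-treated with 10 µM MMS; viability read 16 h after compound addition; on the % scale 0 is the no-effect control and ±100 the full control effect; nearly all actives have a fitted effect of over 60% in size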
Cell viab unstim: counter-screen for ELG1 repair inhibitors: unstimulated cell viability; Potency, µM (top dose mostly 45.9 µM), without a hit: top-dose activity change, negative = loss of viability, actives largely listed as cytotoxic; shares compounds with ELG1 repair inh; hit rate 8% among 900; cell viability counter-screen, unstimulated, luminescence;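 further: compound exposure lasted 16 hours before reading; on the % scale 0 is the no-effect control and ±100 the full control effect; nearly all actives have a fitted effect of over 55% in size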
FLuc biochem: counter-screen for ELG1 repair inhibitors: firefly luciferase inhibition | hit rate 10% among 350 | shares compounds with ELG1 repair inh | Potency, µM (highest dose often 57.5 µM), for inactives: at the highest dose activity, negative = inhibition, usual class: inhibitors | purified firefly luciferase, luminescence counter-screen; further: on the % scale 0 is the no-effect control and ±100 the full control effect
Starred values were filed as active, the others as inactive; ? = inconclusive; nt = no result given. Shown are actives, neighbours in structure and some others; about 9.4% of the full set was active somewhere. The call rests on the fitted dose curve; in most records, active means well fitted curve in the direction sought with a large enough effect; inconclusive means small, poorly fitted or top-dose-only effect, or another doubt; inactive means no such curve, though single readings can be large; an effect the other way counts as inactive or inconclusive. Potency means the concentration at half of the fitted maximal effect.

SMILES	FLuc counter	ELG1 repair inh	ELG1 genotoxic	NPC1 promoter act	Rab9 prom act	SMN2 splice up	ELG1-Luc inh	ELG1-Luc MMS	ELG1 5FU viab	ELG1 MMS cell	Cell viab unstim	others
Cc1c(Cl)cccc1NC(=O)c1cccc(NC(=O)CCC(=O)O)c1	1.2%	?	1.6%	0.7%	-3.2%	-8.6%	nt	nt	nt	nt	nt
COC(=O)c1ccc(OCC2c3cc(OC)c(OC)cc3CCN2C(C)=O)cc1 (centres undefined)	-14.7%	6.51µM*	-4.2%	-8.8%	-2.8%	-37.0%	9.97µM*	?	?	?	?	ELG1 FLuc counter=29.1%;FLuc biochem=-16.3%
CN(C)S(=O)(=O)c1cccc(CSCc2cccc(S(=O)(=O)N(C)C)c2)c1	-1.9%	1.3µM*	-5.7%	-32.6%	-33.2%	nt	?	1.12µM*	-13.0%	1.12µM*	?
CNC(=O)c1cc(-c2cccs2)on1	nt	nt	nt	nt	nt	nt	nt	nt	nt	nt	-5.7%
O=C(Nc1nonc1NC(=O)c1cccs1)c1cccs1	?	4.11µM*	-7.0%	-24.6%	-23.4%	-90.1%	?	4.45µM*	-5.1%	4.99µM*	?
Cc1cc(=O)oc2cc(NC(=O)c3ccc(OC(F)F)cc3)ccc12	-14.2%	?	4.47µM*	?	?	nt	nt	nt	nt	nt	-2.0%
CCOC(=O)N1CCN(C(=O)CSCC(=O)Nc2nc(-c3ccc(-c4ccccc4)cc3)cs2)CC1	-16.1%	10.3µM*	2.59µM*	?	?	-1.5%	nt	nt	nt	nt	15.8µM*	ELG1 FLuc counter=-9.0%;FLuc biochem=?
CCOC(=O)C1=NN(C(=O)c2ccc(OC)cc2)C(O)(c2ccc(Cl)cc2)C1 (centres undefined)	-14.0%	-2.5%	-5.8%	-1.3%	-7.5%	12.0%	nt	nt	nt	nt	nt
CCc1ccccc1NC(=O)Nc1ccsc1C(=O)OC	?	-5.4%	2.9%	-5.1%	0.9%	nt	nt	nt	nt	nt	nt
Cc1ccccc1NC(=O)Cn1nc(-c2ccccc2)nc(Cc2ccccc2)c1=O	-2.2%	nt	nt	nt	nt	nt	nt	nt	nt	nt	nt
